B1: CGAA (dsDNA)
DNA 1: GCTATCTAGTGCTCAGTACGCACTGCGAAAGGAAACTTCTGGCAGGACCAGGTCATGAGATCGGAAGAGCACACGTCTGAACTCCAGTCA
DNA 2: TGACTGGAGTTCAGACGTGTGCTCTTCCGATCTCATGACCTGGTCCTGCCAGAAGTTTCCTTTCGCAGTGCGTACTGAGCACTAGATAGC
RNA: AAUUUCUACUCUUGUAGAUAGGAAACUUCUGGCAGGACC
B2: CGCT (dsDNA)
DNA 1: GCTATCTAGTGCTCAGTACGCACTGCGCTAGGAAACTTCTGGCAGGACCAGGTCATGAGATCGGAAGAGCACACGTCTGAACTCCAGTCA
DNA 2: TGACTGGAGTTCAGACGTGTGCTCTTCCGATCTCATGACCTGGTCCTGCCAGAAGTTTCCTAGCGCAGTGCGTACTGAGCACTAGATAGC
RNA: AAUUUCUACUCUUGUAGAUAGGAAACUUCUGGCAGGACC
B3: CGCC (dsDNA)
DNA 1: GCTATCTAGTGCTCAGTACGCACTGCGCCAGGAAACTTCTGGCAGGACCAGGTCATGAGATCGGAAGAGCACACGTCTGAACTCCAGTCA
DNA 2: TGACTGGAGTTCAGACGTGTGCTCTTCCGATCTCATGACCTGGTCCTGCCAGAAGTTTCCTGGCGCAGTGCGTACTGAGCACTAGATAGC
RNA: AAUUUCUACUCUUGUAGAUAGGAAACUUCUGGCAGGACC
B4: CGCA (dsDNA)
DNA 1: GCTATCTAGTGCTCAGTACGCACTGCGCAAGGAAACTTCTGGCAGGACCAGGTCATGAGATCGGAAGAGCACACGTCTGAACTCCAGTCA
DNA 2: TGACTGGAGTTCAGACGTGTGCTCTTCCGATCTCATGACCTGGTCCTGCCAGAAGTTTCCTTGCGCAGTGCGTACTGAGCACTAGATAGC
RNA: AAUUUCUACUCUUGUAGAUAGGAAACUUCUGGCAGGACC
B5: CGAG (dsDNA)
DNA 1: GCTATCTAGTGCTCAGTACGCACTGCGAGAGGAAACTTCTGGCAGGACCAGGTCATGAGATCGGAAGAGCACACGTCTGAACTCCAGTCA
DNA 2: TGACTGGAGTTCAGACGTGTGCTCTTCCGATCTCATGACCTGGTCCTGCCAGAAGTTTCCTCTCGCAGTGCGTACTGAGCACTAGATAGC
RNA: AAUUUCUACUCUUGUAGAUAGGAAACUUCUGGCAGGACC
B6: CGGA (dsDNA)
DNA 1: GCTATCTAGTGCTCAGTACGCACTGCGGAAGGAAACTTCTGGCAGGACCAGGTCATGAGATCGGAAGAGCACACGTCTGAACTCCAGTCA
DNA 2: TGACTGGAGTTCAGACGTGTGCTCTTCCGATCTCATGACCTGGTCCTGCCAGAAGTTTCCTTCCGCAGTGCGTACTGAGCACTAGATAGC
RNA: AAUUUCUACUCUUGUAGAUAGGAAACUUCUGGCAGGACC
B7: CGCG (dsDNA)
DNA 1: GCTATCTAGTGCTCAGTACGCACTGCGCGAGGAAACTTCTGGCAGGACCAGGTCATGAGATCGGAAGAGCACACGTCTGAACTCCAGTCA
DNA 2: TGACTGGAGTTCAGACGTGTGCTCTTCCGATCTCATGACCTGGTCCTGCCAGAAGTTTCCTCGCGCAGTGCGTACTGAGCACTAGATAGC
RNA: AAUUUCUACUCUUGUAGAUAGGAAACUUCUGGCAGGACC
B8: CGAC (dsDNA)
DNA 1: GCTATCTAGTGCTCAGTACGCACTGCGACAGGAAACTTCTGGCAGGACCAGGTCATGAGATCGGAAGAGCACACGTCTGAACTCCAGTCA
DNA 2: TGACTGGAGTTCAGACGTGTGCTCTTCCGATCTCATGACCTGGTCCTGCCAGAAGTTTCCTGTCGCAGTGCGTACTGAGCACTAGATAGC
RNA: AAUUUCUACUCUUGUAGAUAGGAAACUUCUGGCAGGACC
B9: CGAT (dsDNA)
DNA 1: GCTATCTAGTGCTCAGTACGCACTGCGATAGGAAACTTCTGGCAGGACCAGGTCATGAGATCGGAAGAGCACACGTCTGAACTCCAGTCA
DNA 2: TGACTGGAGTTCAGACGTGTGCTCTTCCGATCTCATGACCTGGTCCTGCCAGAAGTTTCCTATCGCAGTGCGTACTGAGCACTAGATAGC
RNA: AAUUUCUACUCUUGUAGAUAGGAAACUUCUGGCAGGACC
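Note: relative affinity from the bound to unbound sequence frequency ratio in Spec-seq.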

One test addresses dAsCas12a S542R (Acidaminococcus sp., UniProt U2UMQ6 1-1307, S542R;D908A;E993A;D1235A). Kind of test: Spec-seq (native PAGE EMSA with sequencing of bound and unbound); 25 mM Tris-HCl pH 7.4, 150 mM KCl, 5 mM MgCl2, 10% glycerol, 1 mM DTT, 40 ng/uL salmon sperm DNA; 400 nM Cas12a, 480 nM crRNA, 50 nM library, 37 C 1 h; native PAGE at room temperature; high values mean tight binding. The note with it: protein: recombinant. A general note: Mobility shift assays separate free from complexed probe on a gel.
Regarding B1, the binding signal is -8.66 lnKA.
Regarding B2, the binding signal is -8.52 lnKA.
On the same count and under the same terms, the same measure for B3: -8.54 lnKA; for B4: -8.48 lnKA; for B5: -8.83 lnKA.
Still for that read-out and setting: then B6, with -8.76 lnKA; and B7, with -8.29 lnKA; and B8, with -8.8 lnKA.
Same read-out and setting: then B9, with -8.8 lnKA.

For a further test, the target named is d-enCas12a (Acidaminococcus sp., UniProt U2UMQ6 1-1307, E174R;S542R;K548R;D908A;E993A;D1235A). The description is as above. The note with it: protein: recombinant.
Take B1: the binding signal was -5.81 lnKA.
With B2, the binding signal was -4.5 lnKA.
B3: the binding signal was -1.48 lnKA.
On the same count and under the same terms, then B4, with -2.19 lnKA; and B5, with -5.83 lnKA; and B6, with -5.73 lnKA.
As to B7, the binding signal is -3.31 lnKA.
On the same count and under the same terms, then B8, with -5.58 lnKA; and B9, with -5.8 lnKA.

Another test deals with d-enCas12a-Ultra (Acidaminococcus sp., UniProt U2UMQ6 1-1307, E174R;S542R;K548R;M537R;F870L;D908A;E993A;D1235A). The description is as above. The note with it: protein: recombinant.
For B1, the binding signal was -3.32 lnKA.
Regarding B2, the binding signal is -1.29 lnKA.
On to B3, for which the binding signal was -0.384 lnKA.
The same measure, in the same setting: then B4, with -0.537 lnKA; and B5, with -3.31 lnKA; and B6, with -3.26 lnKA.
On the same count and under the same terms, then B7, with -0.79 lnKA; and B8, with -2.94 lnKA.
On the same count and under the same terms, then B9, with -3.4 lnKA.

For the origin of these results see article PMC8222333, “AsCas12a ultra nuclease facilitates the rapid generation of therapeutic cell medicines”.
